Source: PubChem
JMJD2A Tudor: inhibitors of human JMJD2A Tudor domain; AlphaScreen JMJD2A-Tudor / H3K4me3 peptide binding; Potency, µM (top dose mostly 114 µM), without a hit: at the highest dose activity change, negative = inhibition, most hits filed as inhibitors; O75164; 390,000 tested, 4.4% active; note: % is set by controls: 0 for no effect and ±100 for the full control effect; nearly all actives have a fitted effect of over 50% in size
Target sequence (O75164 whole entry, looked up, the tested form may be a part): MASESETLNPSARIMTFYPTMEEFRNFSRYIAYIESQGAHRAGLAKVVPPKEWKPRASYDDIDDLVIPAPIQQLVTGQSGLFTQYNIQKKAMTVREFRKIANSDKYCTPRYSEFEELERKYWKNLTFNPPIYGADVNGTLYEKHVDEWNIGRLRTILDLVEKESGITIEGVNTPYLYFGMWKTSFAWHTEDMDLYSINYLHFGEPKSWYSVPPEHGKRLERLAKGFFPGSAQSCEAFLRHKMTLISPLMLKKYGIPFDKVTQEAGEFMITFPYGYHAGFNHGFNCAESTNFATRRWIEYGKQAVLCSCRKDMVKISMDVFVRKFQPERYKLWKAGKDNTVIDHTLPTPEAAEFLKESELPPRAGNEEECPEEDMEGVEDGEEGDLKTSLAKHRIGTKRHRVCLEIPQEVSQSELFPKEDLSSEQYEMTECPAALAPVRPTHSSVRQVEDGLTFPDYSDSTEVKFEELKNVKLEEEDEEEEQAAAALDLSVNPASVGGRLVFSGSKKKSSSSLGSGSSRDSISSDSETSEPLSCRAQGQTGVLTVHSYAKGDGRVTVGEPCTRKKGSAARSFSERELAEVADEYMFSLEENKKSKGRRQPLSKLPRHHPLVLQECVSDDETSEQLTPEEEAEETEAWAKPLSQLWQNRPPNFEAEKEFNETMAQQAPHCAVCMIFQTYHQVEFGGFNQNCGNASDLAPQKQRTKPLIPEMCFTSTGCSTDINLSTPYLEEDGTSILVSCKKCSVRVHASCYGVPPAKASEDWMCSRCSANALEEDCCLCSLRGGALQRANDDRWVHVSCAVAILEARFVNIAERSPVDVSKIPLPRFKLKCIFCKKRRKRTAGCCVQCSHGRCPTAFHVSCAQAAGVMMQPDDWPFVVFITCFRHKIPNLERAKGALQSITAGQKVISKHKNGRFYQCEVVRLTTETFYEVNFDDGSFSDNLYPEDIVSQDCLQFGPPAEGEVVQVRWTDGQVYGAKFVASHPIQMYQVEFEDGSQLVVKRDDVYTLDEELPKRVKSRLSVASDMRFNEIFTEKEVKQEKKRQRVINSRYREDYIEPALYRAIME
G9a block: blocks human histone lysine methyltransferase G9a. Q96KQ7. G9a H3K9 monomethylation, AlphaScreen, 2 h. Potency, µM (series often up to 102 µM), without a hit: top-dose activity, negative = inhibition, usual class: inhibitors. 350,000 tested, 8.8% active. AID 504332; note: % is set by controls: 0 for no effect and ±100 for the full control effect; nearly all actives have a fitted effect of over 75% in size
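Quantitative HTS format: methyltransferase activity on a biotin-tagged H3K9 peptide is measured by AlphaScreen, using a rabbit anti-monomethyl-H3K9 antibody with streptavidin donor and anti-IgG acceptor beads. Final levels are 20 nM enzyme, 500 nM peptide, 20 uM SAM; 2 h RT.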
GLS inhibitor: glutaminase GLS (human) inhibition; 410,000 tested, 0.21% active; GLS enzymatic activity, qHTS titration; O94925; Potency, µM (doses to about 45.5 µM), without a hit: top-dose activity change, negative = inhibition, most hits filed as inhibitors; note: % is set by controls: 0 for no effect and ±100 for the full control effect
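Human kidney-isoform GLS in 45 mM KH2PO4 pH 8.2, 0.02% Tween-20, with compound, started with 1mM L-Glutamine (added stock). Glutamate oxidase/HRP/Amplex red coupled fluorescence read at start and after 30 min at RT.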
BAZ2B inh: inhibitors of human BAZ2B bromodomain; AlphaScreen BAZ2B-H3K14Ac peptide displacement; Q9UIF8; 360,000 tested, 4.4% active; Potency, µM (top dose mostly 114 µM), for inactives: top-dose activity change, negative = inhibition, actives largely listed as inhibitors; note: % is set by controls: 0 for no effect and ±100 for the full control effect; nearly all actives have a fitted effect of over 60% in size
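AlphaScreen displacement of biotin-H3(5-23)K14Ac peptide (50 nM final) from BAZ2B (50 nM final) in PBS pH 7.4, 0.01% Tween-20; complex preformed 30 min RT, then compounds (top 110 uM) 30 min RT, beads 20 min dark.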
HP1b chromo inh: inhibitors of HP1-beta chromodomain binding to methylated histone tails; P83916; AlphaScreen HP1-beta / biotin-H3K9me3 peptide binding; Potency, µM (highest dose often 114 µM), for inactives: top-dose activity change, negative = inhibition, hits mostly inhibitors; 390,000 tested, 0.56% active; AID 540317; note: nearly all actives have a fitted effect of over 70% in size
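Compound inhibition of the preformed complex between 50 nM HP1-beta and 50 nM biotinylated H3K9me3 peptide was read by AlphaScreen. Buffer was PBS pH 7.4 with 0.01% Tween-20. Incubations ran 30 min at room temperature, with 10 ug/mL donor/acceptor beads.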
An asterisk follows results filed as active; u = inconclusive; x = no result given; ! = a repeat was not active; [ ] = remark or other dose. This is a sample that favours compounds with a hit; in the whole collection about 10% have one here. Calls come from the whole dose curve; as a rule, active = well fitted curve in the direction sought with a large enough effect; inconclusive = small, poorly fitted or top-dose-only effect, or another doubt; inactive = no such curve, though single readings can be large; an effect the other way counts as inactive or inconclusive. Potency is the fitted concentration of half-maximal effect.

SMILES	JMJD2A Tudor	G9a block	GLS inhibitor	BAZ2B inh	HP1b chromo inh
CCc1nc(SCC(=O)N2CCN(C(=O)c3ccco3)CC2)c2c3c(sc2n1)CCCC3	u	50µM*	-1%	-11%	-21%
O=C(CNCc1cccc2ccccc12)Nc1ccccc1[N+](=O)[O-]	u	50µM*	-7%	u	u
N#CC1=C(SCC(N)=O)NC2=C(C(=O)c3ccccc32)C1c1ccc(Cl)cc1 (stereo unspecified)	-34%	50µM*	-22%	-2%	21%
COc1ccc(CN2C(=O)C(CC(=O)NCC3CCCCC3)CC(C(=O)N(C(C)C)C(C)C)=C2C)cc1 (stereo unspecified)	x	x	-12%	x	x
c1ccc2c(Nc3nc4c(s3)CCCC4)cccc2c1	-28%[57.1 µM]	8%[0.0925 µM]	3%	50µM*	u
Cc1cccc(N2C(=O)CC(Sc3nc(C)cc(C)n3)C2=O)c1 (stereo unspecified)	-6%	u	-6%	u	60%
C#CCOCCOCCOCCNc1nc(N2CCN(C(=O)[C@H](Cc3ccc(O)cc3)n3cc([C@@H](N)C(C)CC)nn3)CC2)nc(N2CCN(C(=O)[C@H](Cc3cc4ccccc4[nH]3)n3cc([C@@H](N)CC(C)C)nn3)CC2)n1 (stereo partly specified)	45µM*	u	6%	35µM*	u
Cc1cc(Br)c(OCC(=O)NN)c2c1CCC2	-17%	-2%	-4%	1%	45%
Cc1ccc(C)c(-n2cc(CN3CCNC(=O)CC3)c(-c3ccccc3)n2)c1	-20%	u	0%	-30%	23%
COc1ccccc1C(=O)NC(=O)COC(=O)CNC(=O)c1ccccc1F	-17%	x	-4%	x	40%
CCCS(=O)(=O)NC(=O)C1(C)CCCN(C(=O)c2cc(C)n(C(C)(C)C)n2)C1 (stereo unspecified)	x	x	-8%	x	x
COC(=O)C1=C(C)N(CC(C)C)C(=O)C1	-6%	40µM*	5%	7%	28%
Cc1ccc(S(=O)(=O)n2nc(C)c(S(=O)(=O)N3CCCCC3)c2C)cc1	-6%	45µM*!	7%	-31%	35%
C/C(=N\N=c1/sc2ccccc2n1C)c1ccccn1	u	2%	2%	-31%	28%
CC(C)(C)OC(=O)N1CCC(c2c(C(=O)NC3CCCCC3)cnn2-c2cccc(Cl)c2)CC1	-32%	-11%[59 µM]	-12%	5%[57.1 µM]	-7%
CCN(CC)Cc1cc(O)c(CN(CC)CC)cc1O	0.79µM*	1.3µM*	16µM*	18µM*	1.4µM*
O=C(O)c1cccc(N2C(=O)C3C4C=CC(C4=C(c4ccccc4)c4ccccc4)C3C2=O)c1 (stereo unspecified)	-2%[11.4 µM]	28µM*	17%	56µM*	-25%
COc1ccc(OCc2nnc(SCC(=O)N(C)Cc3ccccc3)n2N)cc1	u	7.1µM*	-14%	x	u
COc1cc(C#Cc2c(-c3cncn3C)n(C)c3ccc(-c4ccc(OC)nc4)cc23)cc(OC)c1	14µM*	-2%[0.501 µM]	2%	40µM*	-11%
COc1ccccc1CN1CCCC(C(=O)N(C)Cc2ccccc2)C1 (stereo unspecified)	3.2µM*	u	0%	0%	u
S=C(NCCCN1CCOCC1)NC1CCCC1	-30%	2%	1%	-11%	-17%
CCOC(=O)C1=C[C@@H](C(=O)OCC)[C@@H]2C3=C(C(=O)C2(C)C)[C@H](c2ccccc2)[C@@H]2C(=O)N(c4ccccc4)C(=O)[C@@H]2[C@@H]3C1	-18%	x	x	x	21%
CN1c2ccccc2Oc2nnc(Cl)cc21	-16%	7%	6%	-10%	4%
COc1ccccc1CC1S/C(=N/N=C/c2ccco2)NC1=O (stereo unspecified)	-6%	1%	1%	-15%	26%
O=[N+]([O-])c1ccc(-c2cnc(SCc3ccccc3Cl)[nH]2)cc1	u	35µM*	8%	32µM*	u
SMILES	JMJD2A Tudor	G9a block	GLS inhibitor	BAZ2B inh	HP1b chromo inh
Cc1cc(C)n(-c2ccc(C(=O)Nc3ccc4c(c3)OCO4)cc2)n1	-13%	-14%	-2%	-22%	1%
COc1ccc(NC2=C(C)C(=O)CC2)cc1	3%	2%[2.33 µM]	-3%	56µM*	41%
Cn1c(N)c(C(=O)CSc2nnc(-c3c[nH]c4ccccc34)n2C2CC2)c(=O)[nH]c1=O	-7%	u	0%	u	-11%
O=C(C[n+]1cc(-c2ccc(F)cc2)n2c1CCC2)Nc1nc(-c2ccccc2)cs1	-31%	-11%[59 µM]	11%	-28%	8%
Cc1ccc2c(c1)NC(=O)C(CC(=O)NCc1ccc(F)cc1)O2 (stereo unspecified)	-2%	50µM*	0%	-25%	31%
CN1C(=O)c2ccc(NC(=S)NC(=O)C(C)(C)C)cc2C1=O	-20%	45µM*	14%	8%	4%
Cc1ccc(NC(=O)C2CCC(CNS(=O)(=O)c3ccc4c(c3)CCCC(=O)N4)CC2)cc1F (stereo unspecified)	-4%	6%[59 µM]	-4%	1%	4%
COc1ccc(NCc2nc3ccccc3n2CCOc2ccccc2)cc1	40µM*	32µM*	-1%	18µM*	-67%
COc1ccc(CNC(=O)C2=CCN(S(=O)(=O)c3ccc(C)cc3)CC2)cc1	-8%	45µM*	0%	5%	24%
COc1ccc(NC2c3ncccc3C(=O)N2Cc2cccs2)cc1 (stereo unspecified)	u	50µM*	3%	71µM*	u
COc1ccc(OCC(=O)Nc2cc3c(cc2C(=O)O)OCCCO3)cc1	-20%	14µM*	11%	3%	19%
CCC(=O)OCC(=O)[C@@]1(OC(=O)CC)[C@H](C)C[C@@H]2[C@@H]3[C@H]([C@@H](O)C[C@@]21C)[C@]1(C)C=CC(=O)C=C1C[C@@H]3Cl	x	u	-17%[20 µM]	x	x
COc1ccc(CCCc2nnc(SCC(=O)Nc3ccc(F)cc3)o2)cc1C	-12%	u	-4%	3%	26%
CC(=O)Nc1ccc(S(=O)(=O)NCC(=O)OCC(=O)N2CC(C)OC(C)C2)cc1 (stereo unspecified)	13%	x	0%	x	27%
O=C(NC(=S)Nc1ccccc1Br)c1ccco1	-13%	45µM*	-2%	3%	10%
O=C(C1CC(c2ccc(F)cc2)=NO1)N1CCc2ccccc2C1 (stereo unspecified)	-22%	14%	5%	3%	26%
Cc1ccc(S(=O)(=O)Nc2c(O)c3ccccc3oc2=O)cc1C	-1%	50µM*	0%	5%	-1%
O=C(OCc1cn([C@H]2C[C@H](c3ccc(Cl)cc3)N(C(=O)C3CCCCC3)C[C@@H]2O)nn1)c1ccccc1	x	x	1%	x	x
CC(C)(C)OC(=O)n1cccc1/C=C1\c2ccccc2C(=O)N1c1ccccc1	63µM*	x	-5%	x	-37%
CCN1CCN(CCCOc2ccc(Cl)cc2Br)CC1	22µM*	x	3%	20µM*	u
Cc1cccc(Nc2c3c(nc4nncn24)CCC3)c1C	-4%	0%[59 µM]	-8%	2%	50%
COC(=O)C1=C[C@@H](C(=O)OC)C2C3=C(C(=O)[C@@]2(C)NC(=O)c2ccccc2)[C@H](C)n2c(=O)n(C)c(=O)n2[C@@H]3C1 (stereo partly specified)	-11%	x	x	x	26%
Cc1ccc2c(=O)cc(C(=O)Nc3c(C(=O)c4ccccc4)oc4ccccc34)oc2c1C	-11%	-9%[59 µM]	3%	-5%	15%
CN(CCOc1ccc(Cl)cc1)C(=O)CNS(=O)(=O)c1ccc(N(C)C)c([N+](=O)[O-])c1	u	40µM*	1%	u	-13%
CCOc1cc(C=NNC(=O)N(c2ccccc2)c2ccccc2)ccc1O	x	x	42%	x	x
Cc1ccc(NC(=O)c2ccccc2-c2ccccc2C(=O)O)cc1C	-6%	u	-7%	u	46%
